Only some compounds are listed: those with a hit (about 6.1% of all), similar ones and a draw of the others.
HepG2 tox-1: counter-screen for TGF-b inhibitors: cytotoxicity in HepG2 cells; Potency, µM (titrated, usually from 46.1 µM), for the others: at the highest dose activity change, negative = cytotoxicity, hits mostly cytotoxic; actives 0.76% (n = 410,000); AID 588856; HepG2 CAGA-GFP viability, ATP luminescence, 18 h
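CellTiter-Glo luminescence gave cytotoxicity after 18 hours at 37 degrees C. The cells were HepG2 CAGA-GFP in 1% FBS DMEM, stimulated with 500 pg/mL TGF-beta after compound addition. %Activity was normalised to no-cell wells (complete cell-killing) and DMSO (no toxicity), and curves were fitted and classified.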
S2 tox: reduces viability in counter-screen for ATXN expression inhibitors; Potency, µM (top dose mostly 56.7 µM), usual class: cytotoxic; S2 cells (HEK-293 line with an ATXN2-luciferase reporter) viability, CellTiter-Fluor protease fluorescence, 24 h; actives 0.49% (n = 400,000); AID 651635; note: nearly all actives have a fitted effect of over 40% in size
ATXN2 expr inh: inhibitors of ATXN2 expression; HEK-293 ATXN2-luciferase reporter, luminescence, 24 h; Potency, µM (doses to about 57 µM), without a hit: at the top dose activity change, negative = inhibition, hits mostly inhibitors; actives 0.72% (n = 360,000); AID 1745845; note: % is set by controls: 0 for no effect and ±100 for the full control effect; nearly all actives have a fitted effect of over 55% in size
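qHTS (up to 57 uM final) was run with 24 h compound exposure of reporter cells at 37 °C. Each well was multiplexed: SteadyGlo luminescence measured ATXN2-luciferase expression after a fluorogenic Gly-Phe-AFC viability readout (25 uM final).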
RORgamma inh: inhibitors of mouse ROR gamma transcriptional activity; P51450; Drosophila S2 Gal4-RORgamma UAS-luciferase reporter, 20 h; Potency, µM (titrated, usually from 53.6 µM), for the others: at the top dose activity change, negative = inhibition, actives largely listed as inhibitors; actives 5.4% (n = 310,000); AID 2551; note: % is set by controls: 0 for no effect and ±100 for the full control effect; nearly all actives have a fitted effect of over 60% in size
Target sequence (P51450 whole entry, looked up, the tested form may be a part): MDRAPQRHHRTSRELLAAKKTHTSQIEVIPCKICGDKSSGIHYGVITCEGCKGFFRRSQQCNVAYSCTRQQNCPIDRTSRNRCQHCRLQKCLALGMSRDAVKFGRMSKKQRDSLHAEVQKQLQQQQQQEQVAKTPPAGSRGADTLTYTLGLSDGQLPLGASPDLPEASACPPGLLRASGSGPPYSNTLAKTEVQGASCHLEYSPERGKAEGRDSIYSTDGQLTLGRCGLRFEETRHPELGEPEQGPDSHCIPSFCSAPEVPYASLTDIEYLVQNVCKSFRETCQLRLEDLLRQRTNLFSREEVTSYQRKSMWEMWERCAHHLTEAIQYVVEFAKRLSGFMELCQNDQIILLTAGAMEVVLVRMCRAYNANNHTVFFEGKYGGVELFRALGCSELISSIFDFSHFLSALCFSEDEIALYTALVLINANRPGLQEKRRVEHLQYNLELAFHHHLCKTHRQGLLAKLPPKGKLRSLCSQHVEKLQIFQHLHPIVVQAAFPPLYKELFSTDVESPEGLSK
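Read-out: Photinus luciferase luminescence; inhibitors lower reporter signal. Insect Schneider cells with Gal4-ROR gamma fusion under metallothionein promoter, UAS reporter; 700 uM final copper sulfate induction, 20 hr, ambient temperature.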
TGFb inhibitor: TGF-b pathway inhibition; actives 1.2% (n = 410,000); HepG2 CAGA-GFP TGF-b/SMAD3 reporter, GFP fluorescence, 18 h; TGF-beta stimulated, 500 pg/mL final; Potency, µM (doses to about 46.1 µM), inactives show top-dose activity, negative = inhibition, usual class: inhibitors; AID 588855; note: % is set by controls: 0 for no effect and ±100 for the full control effect; nearly all actives have a fitted effect of over 65% in size
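Per well, imaged GFP fluorescence of HEPG2 CAGA-GFP cells gives the signal; cells get compound, then TGF-beta (500 pg/mL final), 18 h at 37 degrees C; %Activity versus -TGF-beta and +DMSO controls.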
Gal4-VP16 FLuc: inhibits Gal4-VP16 luciferase reporter, ROR gamma counter-screen; Drosophila S2 Gal4-VP16 UAS-luciferase, luminescence, 20 h; Potency, µM (titrated, usually from 53.6 µM), for the others: top-dose activity, negative = inhibition, most hits filed as inhibitors; actives 3.5% (n = 310,000); AID 2546;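 note: Gal4-VP16 expression switched on by copper sulfate through the metallothionein promoter; % is set by controls: 0 for no effect and ±100 for the full control effect; nearly all actives have a fitted effect of over 50% in size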
TGFb CAGA inh: confirmation of TGF-b signaling inhibitors in HepG2 reporter cells. shares compounds with TGFb inhibitor. HepG2 CAGA-GFP TGF-b reporter, GFP fluorescence, 18 h; cells stimulated with TGF-beta, 500 pg/mL. Potency, µM (series often up to 46.1 µM), without a hit: at the highest dose activity, negative = inhibition, usual class: inhibitors. actives 63% (n = 1,600); note: % is set by controls: 0 for no effect and ±100 for the full control effect; nearly all actives have a fitted effect of over 65% in size
HepG2 tox-2: toxic to HepG2 cells in TGF-b counterscreen; Potency, µM (series often up to 46.1 µM), for the others: at the top dose activity, negative = cytotoxicity, usual class: inhibitors; HepG2 CAGA-GFP viability, ATP luminescence, 18 h; cells stimulated with TGF-beta, 500 pg/mL; actives 27% (n = 1,600); shares compounds with TGFb inhibitor; note: % is set by controls: 0 for no effect and ±100 for the full control effect; nearly all actives have a fitted effect of over 70% in size
CCL64 TGFb inh: TGF-b inhibition, CCL64 orthogonal assay; shares compounds with TGFb inhibitor; CCL64 CAGA-GFP reporter, TGF-b stimulated, GFP fluorescence, 18 h; Potency, µM (titrated, usually from 46.1 µM), without a hit: top-dose activity, negative = inhibition, usual class: inhibitors; actives 41% (n = 1,600); AID 720536; note: nearly all actives have a fitted effect of over 65% in size
TGFb COP inh: TGF-b inhibition validated with COP promoter; shares compounds with TGFb inhibitor; HepG2 COP-GFP TGF-b reporter, GFP fluorescence, 18 h; cells stimulated by added recombinant TGF-beta; Potency, µM (titrated, usually from 46.1 µM), for the others: top-dose activity, negative = inhibition, actives largely listed as inhibitors; actives 3% (n = 1,600); AID 720537; note: nearly all actives have a fitted effect of over 70% in size
An asterisk follows results filed as active; i = inactive; ? = inconclusive; . = not tested or not shown; ! = a repeat was not active. Calls come from the whole dose curve; as a rule, active = well fitted curve in the direction sought with a large enough effect; inconclusive = small, poorly fitted or top-dose-only effect, or another doubt; inactive = no such curve, though single readings can be large; an effect the other way counts as inactive or inconclusive. Potency is the fitted concentration of half-maximal effect.

SMILES | HepG2 tox-1 | S2 tox | ATXN2 expr inh | RORgamma inh | TGFb inhibitor | Gal4-VP16 FLuc | TGFb CAGA inh | HepG2 tox-2 | CCL64 TGFb inh | TGFb COP inh
COc1ccc(CC2C(=O)NC(C)C(=O)N(C)C3C(=O)N(C)C(Cc4ccc(O)c(c4)Oc4ccc(cc4)C3O)C(=O)NC(C)C(=O)NC(C)C(=O)N2C)cc1 (centres undefined) | -20% | ? | 0.084µM* | . | -116% | . | 0.0065µM* | 1.6µM* | 0.012µM* | 5%
C=Cc1cc(OC)c2c(c1)c(=O)oc1c2cc(OC)c2c(O)ccc(C3OC(C)C(O)C(C)(O)C3O)c21 (centres undefined) | 24% | i | 1.7µM* | . | 1.4µM* | . | 0.92µM* | 1.2µM* | 2.1µM* | 7%
CC(C)(C)n1nnnc1C(CCc1ccccc1)N1CCC(n2c(=O)[nH]c3ccccc32)CC1 (centres undefined) | 0% | ? | ? | . | ? | . | . | . | . | .
CCCCC/C=C\C/C=C\C/C=C\C/C=C\CCCC(=O)N(Cc1ccc(O)c(Cl)c1)Cc1ccc(O)c(Cl)c1 | . | . | . | 3% | . | 10% | . | . | . | .
Cc1ccc(NC(=O)C2CCCN(C(=O)c3cnn(-c4ccccc4)c3-n3cccc3)C2)cc1 (centres undefined) | -9% | i | -10% | . | ? | . | . | . | . | .
O=c1oc2ccccc2c(O)c1C(CC(O)c1ccc(-c2ccc(Br)cc2)cc1)c1ccccc1 (centres undefined) | . | i | 9% | . | . | . | . | . | . | .
Cc1nn(C(C)(C)C)c(C)c1/C=N/OC(=O)Nc1ccc(Cl)c(Cl)c1 | -78% | i | . | 0.22µM* | 18µM* | 1µM* | . | . | . | .
CC1CCC/C=C/C2CC(O)CC2C(O)/C=C/C(=O)O1 (centres undefined) | -39% | ? | ? | 0% | 0.11µM* | -11% | 0.065µM* | ? | ? | 67%
COc1ccc(C(=O)O/N=C(/C(N)=O)P(=O)(OC(C)C)OC(C)C)cc1 | -36% | i | -7% | 16µM* | 0% | 7.9µM* | . | . | . | .
Oc1ccc(Cl)cc1Sc1cc(Cl)ccc1O | -124% | ? | ? | ? | 8.9µM* | ? | . | . | . | .
C[C@]12COC(=O)C[C@@H]1CC[C@@H]1[C@H]2CC[C@@]2(C)[C@H]1CC[C@]2(C)O | . | . | 5% | . | . | . | . | . | . | .
CO[C@H]1[C@@H](O)CC(OC2[C@@H](O)CC(OC3[C@@H](O)C[C@H](OC4CC[C@@]5(C)C(CCC6C5CC(O)[C@]5(C)[C@H](C7=CC(=O)OC7)CCC65O)C4)O[C@@H]3C)O[C@@H]2C)O[C@@H]1C (some centres undefined) | . | . | . | 2.5µM* | . | -2% | . | . | . | .
Oc1c(Cl)cccc1Cc1cc(Cl)cc(Cl)c1O | -29% | i | ? | . | 11µM* | . | . | . | . | .

Compound activity from PubChem BioAssay.
